From the supplement of paper PMC10849652
About 7,900 targets were measured; listed, in parts, are those with a hit and a random draw of the rest. About 0.6% of all pairs of compound and target were hits. Unmarked numbers belong to inactive results.

Assays:
Assay in all cases: log2 fold change, soluble protein after heating vs DMSO (PISA); higher = thermal stabilisation; K562 cells, 10 uM, 30 min; active = over 0.2 and 3.5 SD of the protein, either way, in both replicates (recomputed)
[1] = compound: CC[C@@H]1C(=O)N(C)c2cnc(Nc3ccc(C(=O)NC4CCN(C)CC4)cc3OC)nc2N1C1CCCC1
How it was run: (§1)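 For each measurement, 10 μM compound was applied for 30 min to K562 cells at 2×10^6 cells/mL. Aliquots were heated for 3 min across 48°C-58°C, pooled, and extracted in PBS with 0.5% NP-40 at 4°C; the supernatant after 21,000xg for 90 min was soluble protein. This was quantified by TMTpro 16plex LC-MS/MS with channel sums equalised, and thermal stability was reported relative to control samples from duplicates, on a log2 fold-change scale.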

volasertib = compound: CC[C@@H]1C(=O)N(C)c2cnc(Nc3ccc(C(=O)N[C@H]4CC[C@H](N5CCN(CC6CC6)CC5)CC4)cc3OC)nc2N1C(C)C [volasertib]
How it was run: as §1

[2] = compound: CC[C@H](C)N1C=C(C2=C(C=C(C=C21)C3=CN=C(C=C3)N4CCNCC4)C(=O)NCC5=C(C=C(NC5=O)C)C)C
How it was run: as §1

epoxomicin = compound: CC[C@H](C)[C@@H](C(=O)N[C@@H]([C@@H](C)O)C(=O)N[C@@H](CC(C)C)C(=O)[C@]1(CO1)C)NC(=O)[C@H]([C@@H](C)CC)N(C)C(=O)C [epoxomicin]
How it was run: as §1

[3] = compound: CCn1c(C(=O)N(C2CC2)C2CC2)cc2c3c(ncn3C)c(Nc3cc(C)n(C)n3)nc21
How it was run: as §1

[4] = compound: CCn1cc(-c2ccnc3[nH]c(-c4cccc(CN(C)C)c4)cc23)c(-c2ccc(NC(=O)N(C)C)cc2)n1
How it was run: as §1

[5] = compound: CN(C)CC(=O)Nc1ccc2[nH]c(=O)c3ccccc3c2c1
How it was run: as §1

rosiglitazone = compound: CN(CCOC1=CC=C(C=C1)C[C@H]2C(=O)NC(=O)S2)C3=CC=CC=N3 (racemic) [rosiglitazone]
How it was run: as §1

[6] = compound: CN1C2=C(C3=C1C(=O)N(N=C3)CC4=CC(=CC=C4)N)SC(=C2)S(=O)C
How it was run: as §1

[7] = compound: CN1CCC(CNc2ccc3ncc(-c4cccc(OC(F)(F)F)c4)n3n2)CC1
How it was run: as §1

saracatinib = compound: CN1CCN(CCOc2cc(OC3CCOCC3)c3c(Nc4c(Cl)ccc5c4OCO5)ncnc3c2)CC1 [saracatinib]
How it was run: as §1

sotrastaurin = compound: CN1CCN(c2nc(C3=C(c4c[nH]c5ccccc45)C(=O)NC3=O)c3ccccc3n2)CC1 [sotrastaurin]
How it was run: as §1

alvocidib = compound: CN1CC[C@H](c2c(O)cc(O)c3c(=O)cc(-c4ccccc4Cl)oc23)[C@H](O)C1 [alvocidib]
How it was run: as §1

Tubastatin A = compound: CN1CCc2c(c3ccccc3n2Cc2ccc(C(=O)NO)cc2)C1 [Tubastatin A]
How it was run: as §1

[8] = compound: CNC(=O)C1=CC=CC=C1NC2=NC(=NC=C2Cl)NC3=C(C=C(C=C3)N4CCOCC4)OC
How it was run: as §1

defactinib = compound: CNC(=O)c1ccc(Nc2ncc(C(F)(F)F)c(NCc3nccnc3N(C)S(C)(=O)=O)n2)cc1 [defactinib]
How it was run: as §1

rucaparib = compound: CNCc1ccc(-c2[nH]c3cc(F)cc4c3c2CCNC4=O)cc1 [rucaparib]
How it was run: as §1

[9] = compound: CNc1nc(-c2ccc3c(N)n[nH]c3c2)cc(N2C[C@@H](C(=O)NC3CCCCC3)CC[C@H]2C)n1
How it was run: as §1

encorafenib = compound: COC(=O)N[C@@H](C)CNc1nccc(-c2cn(C(C)C)nc2-c2cc(Cl)cc(NS(C)(=O)=O)c2F)n1 [encorafenib]
How it was run: as §1

[10] = compound: COC(=O)[C@H](CCSC)NC(=O)C1=C(C=C(C=C1)NC[C@H](CS)N)C2=CC=CC=C2
How it was run: as §1

Sequence of UniProt Q9H0E9 (Q9H0E9 whole entry, looked up): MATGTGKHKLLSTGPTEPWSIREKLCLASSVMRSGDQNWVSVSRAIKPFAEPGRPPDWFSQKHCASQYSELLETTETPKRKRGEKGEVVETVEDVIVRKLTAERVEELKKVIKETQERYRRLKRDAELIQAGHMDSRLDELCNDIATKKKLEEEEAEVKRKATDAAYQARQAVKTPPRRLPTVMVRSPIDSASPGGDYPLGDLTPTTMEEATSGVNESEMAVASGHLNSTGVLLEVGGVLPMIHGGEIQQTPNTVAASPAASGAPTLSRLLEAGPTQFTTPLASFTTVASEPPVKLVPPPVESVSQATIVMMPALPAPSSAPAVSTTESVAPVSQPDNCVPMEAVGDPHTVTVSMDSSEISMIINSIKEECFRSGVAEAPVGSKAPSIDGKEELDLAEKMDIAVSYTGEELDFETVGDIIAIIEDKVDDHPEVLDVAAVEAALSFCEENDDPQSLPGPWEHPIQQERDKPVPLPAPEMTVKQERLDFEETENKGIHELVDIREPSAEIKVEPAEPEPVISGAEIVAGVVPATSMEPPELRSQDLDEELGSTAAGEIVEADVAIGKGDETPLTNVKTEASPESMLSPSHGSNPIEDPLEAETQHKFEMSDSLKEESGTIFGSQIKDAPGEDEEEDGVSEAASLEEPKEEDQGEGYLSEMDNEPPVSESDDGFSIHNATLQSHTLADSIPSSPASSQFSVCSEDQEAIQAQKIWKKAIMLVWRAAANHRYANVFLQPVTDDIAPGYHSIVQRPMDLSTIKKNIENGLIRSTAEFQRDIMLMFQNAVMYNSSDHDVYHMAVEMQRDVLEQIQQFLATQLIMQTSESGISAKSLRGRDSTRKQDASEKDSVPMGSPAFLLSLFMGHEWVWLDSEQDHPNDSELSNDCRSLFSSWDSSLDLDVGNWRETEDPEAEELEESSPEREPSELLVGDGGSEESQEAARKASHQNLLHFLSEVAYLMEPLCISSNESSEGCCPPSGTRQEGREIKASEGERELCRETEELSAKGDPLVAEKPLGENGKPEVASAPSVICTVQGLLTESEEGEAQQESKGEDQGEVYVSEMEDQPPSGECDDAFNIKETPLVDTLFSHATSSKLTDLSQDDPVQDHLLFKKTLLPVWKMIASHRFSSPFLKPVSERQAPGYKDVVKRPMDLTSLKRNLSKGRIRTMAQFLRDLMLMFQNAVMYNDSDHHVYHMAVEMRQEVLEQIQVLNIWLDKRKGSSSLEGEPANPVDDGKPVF
Sequence of UniProt P15291 (P15291 whole entry, looked up): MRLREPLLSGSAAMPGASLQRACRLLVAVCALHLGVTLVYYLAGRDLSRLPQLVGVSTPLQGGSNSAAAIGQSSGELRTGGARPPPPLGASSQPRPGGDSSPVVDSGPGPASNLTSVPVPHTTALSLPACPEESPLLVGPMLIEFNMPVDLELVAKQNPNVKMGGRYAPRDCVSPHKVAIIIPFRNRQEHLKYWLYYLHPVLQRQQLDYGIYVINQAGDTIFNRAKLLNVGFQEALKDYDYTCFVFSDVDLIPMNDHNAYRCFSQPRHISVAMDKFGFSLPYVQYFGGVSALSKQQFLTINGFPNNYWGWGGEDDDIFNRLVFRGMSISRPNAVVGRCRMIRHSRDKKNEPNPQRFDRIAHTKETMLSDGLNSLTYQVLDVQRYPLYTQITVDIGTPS
Sequence of UniProt Q9Y6D6 (Q9Y6D6 whole entry, looked up): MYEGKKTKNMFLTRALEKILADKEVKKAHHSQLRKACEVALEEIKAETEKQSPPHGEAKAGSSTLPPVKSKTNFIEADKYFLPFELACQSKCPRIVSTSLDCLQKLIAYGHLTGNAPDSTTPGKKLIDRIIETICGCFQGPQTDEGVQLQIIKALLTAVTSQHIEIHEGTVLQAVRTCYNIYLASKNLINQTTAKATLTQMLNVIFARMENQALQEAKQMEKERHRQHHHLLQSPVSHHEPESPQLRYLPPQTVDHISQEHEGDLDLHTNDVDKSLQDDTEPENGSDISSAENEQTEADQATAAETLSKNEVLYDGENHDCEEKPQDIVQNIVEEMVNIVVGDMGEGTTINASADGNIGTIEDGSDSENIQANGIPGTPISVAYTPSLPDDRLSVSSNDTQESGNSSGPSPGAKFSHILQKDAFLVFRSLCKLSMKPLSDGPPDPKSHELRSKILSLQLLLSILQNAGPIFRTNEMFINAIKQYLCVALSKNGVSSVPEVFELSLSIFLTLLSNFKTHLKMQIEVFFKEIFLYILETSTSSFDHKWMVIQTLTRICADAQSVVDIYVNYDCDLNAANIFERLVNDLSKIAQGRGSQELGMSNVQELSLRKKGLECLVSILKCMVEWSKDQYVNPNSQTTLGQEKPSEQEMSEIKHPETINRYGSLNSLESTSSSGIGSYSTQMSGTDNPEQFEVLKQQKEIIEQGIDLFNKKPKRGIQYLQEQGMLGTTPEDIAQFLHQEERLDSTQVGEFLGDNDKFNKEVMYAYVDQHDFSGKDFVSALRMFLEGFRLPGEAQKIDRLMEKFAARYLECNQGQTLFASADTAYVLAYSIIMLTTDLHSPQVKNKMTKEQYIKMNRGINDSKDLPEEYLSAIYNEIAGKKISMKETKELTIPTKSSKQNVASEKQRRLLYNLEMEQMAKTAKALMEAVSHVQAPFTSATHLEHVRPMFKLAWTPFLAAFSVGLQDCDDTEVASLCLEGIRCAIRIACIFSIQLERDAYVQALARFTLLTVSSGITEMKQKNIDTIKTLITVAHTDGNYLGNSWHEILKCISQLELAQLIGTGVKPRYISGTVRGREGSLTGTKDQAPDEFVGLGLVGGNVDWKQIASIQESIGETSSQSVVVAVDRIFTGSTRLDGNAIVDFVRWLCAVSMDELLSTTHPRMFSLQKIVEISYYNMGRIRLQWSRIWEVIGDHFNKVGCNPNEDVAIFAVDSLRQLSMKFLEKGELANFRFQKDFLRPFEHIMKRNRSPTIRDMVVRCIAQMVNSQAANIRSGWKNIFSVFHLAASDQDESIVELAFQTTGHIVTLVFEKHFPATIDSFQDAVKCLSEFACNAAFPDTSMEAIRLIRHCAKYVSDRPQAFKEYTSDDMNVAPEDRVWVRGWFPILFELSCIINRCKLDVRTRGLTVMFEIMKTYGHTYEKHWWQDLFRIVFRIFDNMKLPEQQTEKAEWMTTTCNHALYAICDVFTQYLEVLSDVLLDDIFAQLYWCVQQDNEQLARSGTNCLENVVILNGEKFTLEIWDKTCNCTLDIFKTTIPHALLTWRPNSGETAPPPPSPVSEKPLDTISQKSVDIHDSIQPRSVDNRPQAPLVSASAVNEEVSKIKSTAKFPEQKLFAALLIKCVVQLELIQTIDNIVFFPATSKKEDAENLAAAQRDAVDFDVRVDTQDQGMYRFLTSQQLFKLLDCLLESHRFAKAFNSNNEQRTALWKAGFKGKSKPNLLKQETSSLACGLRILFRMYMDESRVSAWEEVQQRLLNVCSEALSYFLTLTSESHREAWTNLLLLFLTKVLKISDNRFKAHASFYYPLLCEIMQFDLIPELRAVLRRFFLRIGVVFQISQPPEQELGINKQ
Sequence of UniProt Q8N5I2 (Q8N5I2 whole entry, looked up): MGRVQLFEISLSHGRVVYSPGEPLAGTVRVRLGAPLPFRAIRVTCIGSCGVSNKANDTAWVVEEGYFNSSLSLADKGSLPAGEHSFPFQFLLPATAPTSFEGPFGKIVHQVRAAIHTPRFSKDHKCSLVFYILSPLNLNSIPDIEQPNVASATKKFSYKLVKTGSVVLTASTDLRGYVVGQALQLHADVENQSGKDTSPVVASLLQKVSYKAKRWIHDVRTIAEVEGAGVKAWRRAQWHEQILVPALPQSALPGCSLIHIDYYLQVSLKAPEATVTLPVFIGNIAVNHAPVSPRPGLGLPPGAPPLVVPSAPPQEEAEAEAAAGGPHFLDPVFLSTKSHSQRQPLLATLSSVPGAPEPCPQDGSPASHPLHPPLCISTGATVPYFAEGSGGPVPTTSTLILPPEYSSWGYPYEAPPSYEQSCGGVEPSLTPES
Sequence of UniProt Q92560 (Q92560 whole entry, looked up): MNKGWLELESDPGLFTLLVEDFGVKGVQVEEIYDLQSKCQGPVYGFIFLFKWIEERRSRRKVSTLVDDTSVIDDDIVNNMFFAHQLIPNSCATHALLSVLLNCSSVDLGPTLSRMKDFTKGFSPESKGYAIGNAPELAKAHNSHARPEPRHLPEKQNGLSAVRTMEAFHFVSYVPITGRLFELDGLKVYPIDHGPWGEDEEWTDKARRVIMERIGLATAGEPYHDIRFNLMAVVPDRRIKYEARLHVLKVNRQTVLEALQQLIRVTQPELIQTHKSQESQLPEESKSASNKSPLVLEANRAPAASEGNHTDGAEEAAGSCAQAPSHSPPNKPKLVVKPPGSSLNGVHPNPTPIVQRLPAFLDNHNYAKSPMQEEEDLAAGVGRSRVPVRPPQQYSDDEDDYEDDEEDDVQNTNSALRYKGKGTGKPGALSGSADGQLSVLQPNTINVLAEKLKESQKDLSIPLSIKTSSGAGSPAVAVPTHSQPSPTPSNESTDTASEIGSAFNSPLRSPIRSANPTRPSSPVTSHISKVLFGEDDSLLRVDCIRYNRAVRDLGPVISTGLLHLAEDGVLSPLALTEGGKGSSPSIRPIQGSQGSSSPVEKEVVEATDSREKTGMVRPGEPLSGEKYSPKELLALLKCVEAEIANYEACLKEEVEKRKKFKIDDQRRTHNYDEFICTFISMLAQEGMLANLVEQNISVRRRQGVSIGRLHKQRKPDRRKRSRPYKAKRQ
Sequence of UniProt O14965 (O14965 whole entry, looked up): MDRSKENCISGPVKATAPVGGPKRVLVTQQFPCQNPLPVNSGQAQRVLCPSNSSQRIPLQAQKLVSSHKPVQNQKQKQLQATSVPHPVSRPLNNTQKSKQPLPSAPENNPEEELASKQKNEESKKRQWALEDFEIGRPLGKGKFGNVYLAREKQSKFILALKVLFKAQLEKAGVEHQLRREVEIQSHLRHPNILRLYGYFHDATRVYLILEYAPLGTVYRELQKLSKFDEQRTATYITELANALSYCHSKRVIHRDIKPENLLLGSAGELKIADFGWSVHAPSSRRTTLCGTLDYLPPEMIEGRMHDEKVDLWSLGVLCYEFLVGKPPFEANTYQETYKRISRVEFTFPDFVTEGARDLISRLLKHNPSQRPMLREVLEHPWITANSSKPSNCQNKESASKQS

| Target | log2 fold change [1] | log2 fold change (volasertib) | log2 fold change [2] | log2 fold change (epoxomicin) | log2 fold change [3] | log2 fold change [4] | log2 fold change [5] | log2 fold change (rosiglitazone) | log2 fold change [6] | log2 fold change [7] | log2 fold change (saracatinib) | log2 fold change (sotrastaurin) | log2 fold change (alvocidib) | log2 fold change (Tubastatin A) | log2 fold change [8] | log2 fold change (defactinib) | log2 fold change (rucaparib) | log2 fold change [9] | log2 fold change (encorafenib) | log2 fold change [10] |
| --- | --- | --- | --- | --- | --- | --- | --- | --- | --- | --- | --- | --- | --- | --- | --- | --- | --- | --- | --- | --- |
| BID isoform 2 (UniProt P55957) | 0.013 | -0.196 | -0.022 | -0.036 | -0.022 | 0.045 | 0.042 | 0.001 | -0.068 | -0.048 | 0.008 | 0.04 | -0.018 | 0.076 | -0.053 | -0.031 | 0.033 | -0.017 | -0.011 | -0.032 |
| BRD8 (UniProt Q9H0E9) | 0.038 | -0.044 | -0.013 | 0.039 | 0.035 | 0.043 | -0.044 | 0.003 | 0.025 | -0.063 | 0.004 | -0.001 | 0.004 | -0.097 | -0.017 | -0.047 | -0.012 | -0.08 | -0.027 | -0.009 |
| AGRN (UniProt O00468) | 0.042 | -0.001 | 0.005 | 0.065 | -0.018 | 0.053 | 0.016 | -0.012 | 0.062 | -0.02 | 0.062 | 0.065 | -0.009 | -0.01 | 0 | -0.119 | 0.032 | -0.164 | 0.034 | 0.014 |
| AURKA (UniProt O14965) | 0.017 | 0.134 | -0.022 | 0.113 | 0.004 | 0.733 (active) | 0 | -0.015 | 0.029 | 0.14 | -0.019 | -0.02 | -0.03 | 0.011 | 0.974 (active) | 0.722 (active) | 0.073 | 0.201 | 0.033 | 0.071 |
| AKAP8 (UniProt O43823) | 0.069 | -0.268 (active) | -0.017 | 0.003 | 0.02 | 0.026 | -0.03 | 0.017 | 0 | -0.131 | 0.012 | -0.021 | 0.112 | 0.002 | -0.073 | 0.01 | 0.017 | -0.126 | 0.037 | 0.008 |
| BAP1 (UniProt Q92560) | -0.037 | 0.13 | 0 | -0.092 | -0.019 | 0.101 | -0.093 | 0.021 | 0.047 | 0.055 | -0.091 | 0.089 | 0.053 | 0.042 | -0.1 | 0.09 | 0.037 | 0.061 | 0.014 | -0.017 |
| ADD2 (UniProt P35612) | 0.037 | 0.031 | -0.044 | 0.006 | 0.025 | -0.043 | -0.038 | 0.003 | -0.02 | 0.008 | 0.049 | -0.004 | -0.031 | -0.025 | -0.033 | -0.051 | -0.012 | 0.001 | -0.025 | -0.003 |
| BCCIP isoform 2 (UniProt Q9P287) | -0.037 | -0.038 | 0.044 | 0.019 | 0.023 | 0.022 | 0.026 | 0.021 | -0.042 | -0.028 | -0.004 | -0.044 | 0.031 | -0.036 | 0.013 | -0.019 | 0.087 | -0.005 | 0.037 | -0.024 |
| ARFGEF1 (UniProt Q9Y6D6) | -0.022 | -0.248 | 0.01 | 0.033 | -0.007 | 0.011 | -0.005 | 0.045 | -0.037 | -0.046 | 0.037 | 0.039 | -0.055 | 0.013 | 0.094 | 0.007 | 0.011 | 0.059 | 0.048 | -0.038 |
| B4GALT1 (UniProt P15291) | -0.324 (active) | -0.571 (active) | 0.033 | 0.051 | 0.041 | -0.048 | -0.03 | 0.072 | -0.081 | -0.28 (active) | -0.017 | -0.07 | -0.117 | 0.063 | 0.023 | 0.066 | 0.013 | -0.041 | 0.032 | -0.084 |
| AGPAT3 isoform 3 (UniProt Q9NRZ7) | -0.095 | -0.211 (active) | 0.017 | 0.02 | 0.004 | -0.082 | 0.012 | 0.011 | -0.069 | 0.001 | 0.01 | -0.084 | -0.061 | 0.019 | 0.012 | -0.037 | -0.036 | -0.045 | -0.001 | 0.008 |
| ALKBH5 (UniProt Q6P6C2) | 0.08 | 0.109 | 0.01 | -0.033 | -0.112 | -0.058 | -0.058 | -0.015 | -0.011 | 0.041 | -0.006 | -0.044 | 0.092 | 0.118 | -0.185 | 0.021 | 0.11 | 0.035 | -0.048 | 0.003 |
| ALG5 (UniProt Q9Y673) | -0.028 | -0.026 | 0.017 | 0.043 | -0.036 | -0.069 | 0.035 | 0.078 | -0.088 | 0.017 | -0.011 | -0.071 | -0.088 | 0.005 | 0.016 | -0.055 | -0.113 | 0.008 | -0.025 | -0.036 |
| BLVRB (UniProt P30043) | 0.008 | 0.046 | 0.012 | 0.161 | 0.023 | -0.078 | 0.014 | 0.017 | -0.049 | 0.127 | 0.101 | -0.047 | -0.083 | -0.002 | 0.058 | -0.045 | 0.043 | 0.061 | -0.007 | -0.003 |
| ARRDC1 (UniProt Q8N5I2) | -0.063 | -0.137 | -0.09 | -0.057 | 0.09 | 0 | 0.023 | -0.072 | -0.038 | 0.027 | 0.17 | -0.026 | -0.275 | 0.004 | -0.06 | -0.046 | 0.075 | -0.02 | -0.01 | -0.006 |
